# Source: PubChem BioAssay (NCATS)
# Where “and” joins values, the source holds several entries; their conditions need not be identical. Identical values can stand only once. Results filed as inconclusive are left out. Calls of active or inactive are those of the source. Unless noted, calls come from the whole dose curve; as a rule, active = well fitted curve in the direction sought with a large enough effect; inconclusive = small, poorly fitted or top-dose-only effect, or another doubt; inactive = no such curve, though single readings can be large; an effect the other way counts as inactive or inconclusive.
# Key:
# [1] = Cytotoxicity counterscreen for NFkB agonists and antagonists (AID 624476); conditions: NFkB reporter cell line viability counterscreen; series mostly up to 46.1 µM;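 note: cells exposed to compound for 48 hours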; note: potency is the fitted concentration of half-maximal effect
# [2] = qHTS Assay for Identification of Small Molecule Agonists for NFkB Signaling Pathway. (AID 624478); conditions: NFkB pathway reporter cell assay, agonist mode, cells co-stimulated with 10 pM TNF alpha; series mostly up to 46.1 µM; note: 0% is about no effect
# How it was run: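 NFkB-bla ME-180 cells carry a beta-lactamase reporter. They received compound plus TNF alpha at 10 pM final (its EC50) for 5 h at 37 C. Reporter activity was read as 460/530 nm emission ratio after 2 h LiveBLAzer substrate loading.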
# [3] = qHTS Assay for Identification of Small Molecule Antagonists for NFkB Signaling Pathway. (AID 624479; calls by dose curve; note: potency is the fitted concentration of half-maximal effect); conditions: NFkB pathway reporter cell assay, antagonist mode; series mostly up to 38.3 µM
# [4] = Cell Proliferation Assay against the TMD8 Cell Line (AID 651645); conditions: TMD8 DLBCL cell line proliferation/viability; at 46.1 µM (top of the series);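 note: cells exposed to compound for 48 h before reading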
# How it was run: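 500 TMD8 cells/well, RPMI + Glutamax, no phenol red, 5% FBS; cpd added immediately; 48 h, 37C, 5% CO2; CellTiter-Glo, luminescence. Controls: DMSO = 100%, bortezomib 9.2 uM final = 0%.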
# [5] = Cell Proliferation Assay against the HBL1 Cell Line (AID 651646); conditions: HBL1 DLBCL cells; at 46.1 µM (top of the series);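 note: cells exposed to compound for 48 h before reading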
# How it was run: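 500 log-phase HBL1 cells per well in phenol red-free RPMI with 5% FBS were treated with compounds for 48 h at 37 °C, 5% CO2. Viability was read by CellTiter-Glo luminescence, normalized to DMSO (100%) and 9.2 uM bortezomib final (0%).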
# [6] = target: Tyrosine-protein kinase Yes (Homo sapiens) (UniProt P07947); test: qHTS for small molecule inhibitors of Yes1 kinase: Primary Screen (AID 686947); conditions: Yes1 kinase biochemical qHTS inhibition; series mostly up to 76.9 µM; note: nearly all actives have a fitted effect of over 60% in size; note: potency is the fitted concentration of half-maximal effect
# Sequence of Tyrosine-protein kinase Yes (Homo sapiens) (P07947 whole entry, looked up): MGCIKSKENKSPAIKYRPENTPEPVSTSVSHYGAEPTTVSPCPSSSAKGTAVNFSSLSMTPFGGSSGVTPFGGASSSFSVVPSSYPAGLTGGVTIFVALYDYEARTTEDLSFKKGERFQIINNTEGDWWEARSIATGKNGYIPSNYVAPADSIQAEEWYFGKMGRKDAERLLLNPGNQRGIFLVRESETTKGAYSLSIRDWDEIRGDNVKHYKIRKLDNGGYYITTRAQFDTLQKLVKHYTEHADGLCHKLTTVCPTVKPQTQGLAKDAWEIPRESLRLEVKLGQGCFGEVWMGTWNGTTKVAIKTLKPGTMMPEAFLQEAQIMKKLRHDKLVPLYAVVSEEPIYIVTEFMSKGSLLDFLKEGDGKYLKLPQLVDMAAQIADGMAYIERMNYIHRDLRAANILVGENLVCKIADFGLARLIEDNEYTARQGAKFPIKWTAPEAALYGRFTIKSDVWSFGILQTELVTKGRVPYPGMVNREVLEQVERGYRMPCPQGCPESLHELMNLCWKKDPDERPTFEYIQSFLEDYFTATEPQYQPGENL
# How it was run: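 Yes1 (4 nM) preincubated 20 min with compound, then 60 min room-temperature reaction with 0.1 mM ATP and 0.3 mg/mL poly(E4Y) in pH 7.5 Tris, 10 mM MgCl2. ADP measured by ADP-Glo luminescence, normalised to enzyme/no-enzyme controls.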
# [7] = qHTS for small molecule inhibitors of Yes1 kinase: Counter Assay (AID 686950); conditions: series mostly up to 76.9 µM;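 note: no kinase present so only ADP-Glo detection of a fixed ADP amount is tested; luminescence from ADP-Glo reporting ADP in a fixed ATP and ADP mixture; 0% = DMSO wells with ATP plus ADP and -100% = ATP-only wells without ADP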
# How it was run: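 Enzyme-free ADP-Glo interference check: compounds were preincubated 20 min in buffer, then an ATP/ADP mix (0.08 mM ATP, 0.02 mM ADP final) was added for 60 min at room temperature before two-step ADP-Glo luminescence detection.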
# [8] = Cell Proliferation Assay against the TMD8 Cell Line (Caspase readout at 8 hrs) (AID 651713); conditions: TMD8 lymphoma cells, caspase activation luminescence; series mostly up to 46.1 µM; note: potency is the fitted concentration of half-maximal effect;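 for caspase activation: 0% = DMSO and 100% = 9.2 µM bortezomib caspase signal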
# How it was run: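 TMD8 cells in RPMI plus 5% FBS were treated with compound for 8 h at 37C. Caspase 3/7 activation was read by Caspase-Glo luminescence. Percent activity was scaled from DMSO (0%) to 9.2 uM bortezomib final (100%).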
# [9] = Cell Proliferation Assay against the TMD8 Cell Line (Caspase readout at 16 hrs) (AID 651712); conditions: TMD8 lymphoma cells, caspase activation luminescence; series mostly up to 46.1 µM; note: potency is the fitted concentration of half-maximal effect
# How it was run: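 TMD8 cells (500/well) in phenol-red-free RPMI with glutamine, 5% FBS, were exposed to compounds for 16 h at 37 °C. Caspase 3/7 activation was read by Caspase-Glo luminescence; percent activity normalised to DMSO (0%) and 9.2 uM bortezomib final (100%).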
Compound,Potency [1],outcome [2],Potency [3],viability (% of control) [4],"viability, percent of control [5]",Potency [6],outcome [7],Potency [8],Potency [9]
C#Cc1cccc(Nc2ncnc3cc(OC)c(OCCCCCCC(=O)NO)cc23)c1,2.64 µM (active),inactive,16.8 µM (active),-0.46%,1.91%,1730 nM (active),inactive,,
Nc1nc(Nc2ccc(S(N)(=O)=O)cc2)nn1C(=O)c1c(F)cccc1F,9.35 µM (active),inactive,0.473 µM (active),,49.5%,772 nM (active),inactive,14.8 µM (active),
Cc1ccc(C(=O)Nc2cccc(C(F)(F)F)c2)cc1-c1ccc2nc(NCCN3CCOCC3)ncc2c1,20.9 µM (active),inactive,4.73 µM (active),,0.88%,7.7 nM (active),inactive,20.9 µM (active),
CC(C)C[C@H](NC(=O)CNC(=O)c1cc(Cl)ccc1Cl)B(O)O,0.0743 µM (active),inactive,0.0084 µM (active),,5.36%,inactive,inactive,,
CN(c1ncccc1CNc1nc(Nc2ccc3c(c2)CC(=O)N3)ncc1C(F)(F)F)S(C)(=O)=O,10.5 µM (active),inactive,1.49 µM (active),,40.9%,194 nM (active),inactive,8.33 µM (active),
COc1ccc2c(c1)CC[C@@H](CN(C)CC(=O)O)[C@H]2c1ccccc1,inactive,inactive,inactive,118%,98.5%,inactive,inactive,inactive,
Nc1ccccc1NC(=O)c1ccc(CNc2nccc(-c3cccnc3)n2)cc1,14.8 µM (active),inactive,0.15 µM (active),,4.64%,inactive,inactive,inactive,
CC(C)c1ccc(Cn2ccc3c4c(N)nc(NC5CC5)nc4ccc32)cc1,9.35 µM (active),inactive,16.8 µM (active),1.25%,1.62%,,inactive,6.62 µM (active),
CC(C)[C@H](C(=O)Nc1ccc(C(=O)NO)cc1)c1ccccc1,18.7 µM (active),inactive,inactive,0.267%,0.0861%,inactive,inactive,,
O=C(C=Cc1cccnc1)NCCCCC1CCN(C(=O)c2ccccc2)CC1,inactive,inactive,inactive,,53.4%,inactive,inactive,inactive,
CCOc1cc2ncc(C#N)c(Nc3ccc(F)c(Cl)c3)c2cc1NC(=O)C=CCN(C)C,20.9 µM (active),inactive,11.9 µM (active),-0.0881%,2.39%,43.4 nM (active),inactive,16.6 µM (active),
CC[C@@H]1C(=O)N(C)c2cnc(Nc3ccc(C(=O)NC4CCC(N5CCN(CC6CC6)CC5)CC4)cc3OC)nc2N1C(C)C (stereo partly drawn),13.2 µM (active),inactive,5.3 µM (active),,4.22%,inactive,inactive,26.4 µM (active),
Cc1cn(-c2cc(NC(=O)c3ccc(C)c(Nc4nccc(-c5cccnc5)n4)c3)cc(C(F)(F)F)c2)cn1,9.35 µM (active),inactive,2.11 µM (active),17.5%,14.5%,inactive,inactive,inactive,
CC(C)(C)c1cnc(CSc2cnc(NC(=O)C3CCNCC3)s2)o1,0.166 µM (active),inactive,0.0473 µM (active),3.42%,36.4%,,inactive,0.0935 µM (active),
C[C@@H]1CN(CC(=O)Nc2ccc3c(c2)Cc2cccc(-c4cc(=O)cc(N5CCOCC5)o4)c2S3)C[C@H](C)O1,inactive,inactive,inactive,26.2%,56.7%,inactive,inactive,23.5 µM (active),
N#Cc1c(O)c2c(-c3ccc(-c4ccccc4O)cc3)csc2[nH]c1=O,inactive,inactive,inactive,112%,114%,inactive,inactive,inactive,
CCCCN1CCC(CNC(=O)c2c3n(c4ccccc24)CCCO3)CC1,inactive,inactive,inactive,,93.7%,inactive,inactive,inactive,
Cc1[nH]nc2ccc(-c3cncc(OC[C@@H](N)Cc4ccccc4)c3)cc12,4.69 µM (active),inactive,0.168 µM (active),-0.774%,4.82%,,inactive,2.35 µM (active),1.32 µM (active)
COc1cccc2nc(-c3cccs3)nc(NN3C(=O)C=C(C)C3=O)c12,inactive,inactive,0.841 µM (active),3.01%,3.09%,inactive,inactive,0.166 µM (active),
CC[C@@H]1C(=O)N(C)c2cnc(Nc3ccc(C(=O)NC4CCN(C)CC4)cc3OC)nc2N1C1CCCC1,16.6 µM (active),inactive,13.3 µM (active),4.43%,5.81%,,inactive,29.6 µM (active),1.18 µM (active)

Compound,Potency [1],outcome [2],Potency [3],viability (% of control) [4],"viability, percent of control [5]",Potency [6],outcome [7],Potency [8],Potency [9]
CN(C)CC=CC(=O)Nc1cc2c(Nc3ccc(F)c(Cl)c3)ncnc2cc1O[C@H]1CCOC1,29.6 µM (active),inactive,13.3 µM (active),0.0294%,1.34%,,inactive,,
Cn1c2cc(S(C)=O)sc2c2cnn(Cc3cccc(N)c3)c(=O)c21 (stereo not drawn),inactive,inactive,16.8 µM (active),110%,93.3%,inactive,inactive,inactive,inactive
Nc1ccccc1NC(=O)c1ccc(CNC(=O)OCc2cccnc2)cc1,inactive,inactive,inactive,,4.18%,15400 nM (active),inactive,inactive,
CC=C1NC(=O)[C@H]2CSSCCC=C[C@H](CC(=O)N[C@H](C(C)C)C(=O)N2)OC(=O)[C@H](C(C)C)NC1=O,0.0935 µM (active),inactive,inactive,,3.6%,inactive,inactive,,
CNC(=O)c1cc(Oc2ccc(NC(=O)Nc3cc(C(C)(C)C)nn3-c3ccc4ncccc4c3)c(F)c2)ccn1,2.64 µM (active),inactive,0.0421 µM (active),,58.7%,,inactive,,inactive
CCN1CCN(Cc2ccc(-c3cc4c(N[C@H](C)c5ccccc5)ncnc4[nH]3)cc2)CC1,33.2 µM (active),inactive,16.8 µM (active),1.56%,1.9%,,inactive,,16.6 µM (active)
CC(=O)OCCN1C(=O)c2c(C)nc3ccc(S(=O)(=O)N4CCOCC4)cc3c2C1=O,inactive,inactive,inactive,94.5%,105%,inactive,inactive,inactive,
CC(NCc1ccc2c(c1)nc(NC(=O)c1ccc(-c3cn[nH]c3)s1)n2CC(C)(C)O)C(C)(C)C (stereo not drawn),0.332 µM (active),inactive,0.0266 µM (active),1.7%,1.76%,5.5 nM (active) and 0.2 nM (active),inactive,0.332 µM (active),
Cc1cccc(C=NNc2cc(N3CCOCC3)nc(OCCc3ccccn3)n2)c1,inactive,inactive,21.1 µM (active),0.274%,0.729%,inactive,inactive,,
COc1ccc(CC2SC(=O)NC2=O)cc1C(=O)NCc1ccc(C(F)(F)F)cc1 (stereo not drawn),inactive,inactive,inactive,,66%,inactive,inactive,inactive,
COc1cc2c(Oc3ccc(-c4cnc(Nc5ccc(F)cc5)n(C)c4=O)cc3F)ccnc2cc1OCCCN1CCOCC1,29.6 µM (active),inactive,18.8 µM (active),1.34%,1.76%,137 nM (active),inactive,,
Cc1cnc(-c2cnc(NCCNc3ccc(C#N)cn3)nc2-c2ccc(Cl)cc2Cl)[nH]1,inactive,,14.9 µM (active),9.76%,22.7%,inactive,inactive,,
O=C(NC1CCNCC1)c1[nH]ncc1NC(=O)c1c(Cl)cccc1Cl,209 nM (active) and 296 nM (active),,33.5 nM (active) and 66.8 nM (active),1.51% and 1.72%,45.8% and 42.8%,inactive,inactive,332 nM (active) and 264 nM (active),0.118 µM (active)
C=C1C(=CC=C2CCCC3(C)[C@@H]([C@H](C)C=CC=CC(O)(CC)CC)CC[C@@H]23)C[C@@H](O)C[C@@H]1O (stereo partly drawn),23.5 µM (active),,16.8 µM (active),3.4%,2.25%,inactive,inactive,,
NC(=O)Nc1cc(-c2cccc(F)c2)sc1C(=O)N[C@H]1CCCNC1,1.32 µM (active),,14.9 µM (active),5.07%,19.6%,,inactive,,0.0418 µM (active)
CCCCc1nc2cc(C=CC(=O)NO)ccc2n1CCN(CC)CC,14.8 µM (active),inactive,,1.77%,1.9%,inactive,inactive,inactive,
COCCn1c2c([n+](Cc3cnccn3)c1C)C(=O)c1ccccc1C2=O,0.0118 µM (active),inactive,,1.68%,1.98%,inactive,inactive,,
CN1CCN(c2cc(C(=O)Nc3ccc4c(c3)-c3c(c(C(N)=O)nn3-c3ccc(F)cc3)CC4)c(Cl)cn2)CC1,inactive,inactive,,0.112%,0.345%,inactive,inactive,33.2 µM (active),
Cc1ccc(C(=O)Nc2ccc(CN3CCN(C)CC3)c(C(F)(F)F)c2)cc1C#Cc1cnc2cccnn12,20.9 µM (active),,2.66 µM (active),1.83%,2.46%,,inactive,23.5 µM (active),0.662 µM (active)
